The record followed here is the supplement of paper PMC10105736.

Values without a mark were called inactive.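 The calls were made as follows: active = MAPPIT score above the 99th percentile of random reference set scores in the same batch; inactive = at or below it.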

Assay in all cases: MAPPIT interaction score (arbitrary units); higher = stronger binary interaction signal, active = hit call of the paper
One assay concerns the target CG33514. As to conditions: MAPPIT configuration: N-N; pair source set: DPIM.
A further assay concerns the target cv. Particulars: MAPPIT configuration: N-N; pair source set: DPIM.
Another assay has as its target dah. Particulars: MAPPIT configuration: N-N; pair source set: DPIM.
For another assay, the target named is CG3473. As to conditions: MAPPIT configuration: N-N; pair source set: screen_2.
The next assay addresses Ubc2. Particulars: MAPPIT configuration: N-N; pair source set: screen_2.
For a further assay, the target named is CG3356. Particulars: MAPPIT configuration: N-N; pair source set: Lit-BS-16.
The target of a further assay is sinah. Particulars: MAPPIT configuration: N-N; pair source set: screen_1.
The target of the next assay is CG34345. Particulars: pair source set: RRS.
The next assay concerns the target CG3457. As to conditions: MAPPIT configuration: N-N; pair source set: Finley_Y2H.
The next assay concerns the target CG32846. Particulars: MAPPIT configuration: N-N; pair source set: screen_1.
In the next assay the target is Git. Particulars: MAPPIT configuration: N-N; pair source set: screen_2.
A further assay deals with Mst87F. As to conditions: MAPPIT configuration: N-N; pair source set: screen_2.
A further assay addresses CG32809. As to conditions: MAPPIT configuration: N-N; pair source set: Curagen_low_conf.
Another assay addresses RhoGAP92B. Particulars: MAPPIT configuration: N-N; pair source set: Curagen_low_conf.
In the next assay the target is CG3557. Particulars: MAPPIT configuration: N-N; pair source set: Curagen_low_conf.
The target of the next assay is Mst84Db. As to conditions: MAPPIT configuration: N-N; pair source set: Curagen_low_conf.
Another assay concerns the target CG3517. Particulars: MAPPIT configuration: N-N; pair source set: Finley_Y2H.
For a further assay, the target named is CG34328. As to conditions: MAPPIT configuration: N-C; pair source set: screen_3.
Another assay concerns the target CG34168. As to conditions: MAPPIT configuration: N-N; pair source set: Curagen_high_conf.
The target in the next assay is CG34149. As to conditions: MAPPIT configuration: N-C; pair source set: RRS.
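Also: HEK293T cells with Epo stimulation, STAT-responsive firefly luciferase reporter, fold induction versus unstimulated cells divided by the larger fold induction of two negative controls lacking either bait or prey.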

B1: RpS21 (protein)
chain: MENDAGENVDLYVPRKCSASNRIIHAKDHASVQLSIVDVDPETGRQTDGSKTYAICGEIRRMGESDDCIVRLAKKDGIITKNF
With B1, the MAPPIT interaction score with CG33514 was 0.423; in the assay with cv, -0.17; with dah, -0.359.

B2: Iru (protein)
chain: MAEAMVVEDRPAEAKRFFCHMCNVEINIPNSDFTCPLCANGFVEELPANAPEMDSSTAGASGSARSGSSGSGSSGSHDTLSRGSSSSGSQVNVESLRNDIVSLLNMRNVPNLEITIEPNRRHSNVLHLGGFGGPSGSDSARGLTAGGRVRPANLDRLDNVLFDFLQSLPLAGATAEIVTGPGGGGVGGGGNSHMFFMGNPGDYAWGREGLDTIVTQMLNQMETSGPPPLSAQRINEIPNVQINAEEVNRKIQCSICWDDFKIDETVRKLPCSHLYHENCIVPWLNLHSTCPICRKSLADDGNDADDEFVMLDAFGPEMAADGSNSERRSASTATGTDNPSPANNPSQAAAEGGRTRPDANPAQAARNNIFTFDDDNMFLD
Regarding B2, the MAPPIT interaction score with CG3473 was 0.831; in the assay with Ubc2, 0.234.

B3: Ubc4 (protein)
chain: MANMAVSRIKREFKEVMRSEEIVQCSIKIELVNDSWTELRGEIAGPPDTPYEGGKFVLEIKVPETYPFNPPKVRFITRIWHPNISSVTGAICLDILKDNWAAAMTLRTVLLSLQALLAAAEPDDPQDAVVAYQFKDKYDLFLLTAKHWTNAYAGGPHTFPDCDSKIQRLRDMGIDEHEARAVLSKENWNLEKATEGLFS
As to B3, the MAPPIT interaction score is 0.159 with CG3356 and 2.14 with sinah.

B4: MCU (protein)
chain: MSRNRAAMVSAFRLFLRPATTTTHRSLALRLAPGTTFALHLRPCHELQQHRSFASTAEDGETDKHKKPTTGEDIYVEYVNGMPHMTVRLPSRNELCQFALKPISHNVGDLLAMLRAEDRGIDRAAVINKHGVRIASSCTIESLLDDSFSIQINNRTLDVNPPKRDKVTLESMDKVGDVRKVIAQLYEAFNVGEYQLEKSNQLAKELETLRYELEPLEEKKLELSKKAARRTNFMTWMGLGLMSVQFGILARLTWWEYSWDIMEPVTYFVTYGTTMAMYAYYCVTKREYMMEDVKNREFSLSLYRNAKKVQFDVEHYNELKRKSAELEYNLRRINDPLNMQLPSHLVRTQENTPPTLTEEKAERKYT
Regarding B4, the MAPPIT interaction score with CG34345 (MAPPIT configuration: N-C) is 0.433; with CG34345 (MAPPIT configuration: N-N), 0.157.

B5: Cog6 (protein)
chain: MSSTQEKPEELDRIQKRVNKILEARLESDKDTLDALSGLSTFFTENTLQNRRNLRSQIEHRSVGINENFLKAFRQVKLSLDAVCEDLDTMATSVETMKSDLETSKALTKDLIKQTNTMQRERDRLEVHKQIAQAFLARFQLSGAEHQLLYGAAKDAPIVADFFRVLDRVQSIHADCRLLMQCGYQTAAIDIMEEMTLHQEGALERLYRWTQNHCRSLENNEIGPLIVEAMSRLQDRPVLFKYVIDEYAIARRAVLVRQFIEALTEGGPGGNPKPIELHAHDPKRYIGDMFAWLHQSIPTEKENLSLLFKKCDKQDISDQLQNALGYIADGVCHPLKVRVETILQAEKDTIVLFTISNLLRFYQQIMRQVVQGGSLEECLVELQKSSEQIYLGALAAQVRSVLQRPSGGSGLALEPPQRDLVPPPSVARLLNMLKEILSVATMVDGRQADITKIVSCVIDPLLQSVQESAAHLPTVDMGVYLLNCLHHMQSSLAVYEYMDERVERLQAQSDAQLDTLTSEQASSLVANLNLGPIYAILQSNQSKIETNLLKIFMSKMDAFLELPDVLLLPQVQLIMSSSHRAAVQKRSFNVIVAIYKQIYERVHDPANGFEQPEQLLHRTPEQVAHILTST
As for B5, the MAPPIT interaction score in the assay with CG3457 was 0.308.

B6: unk (protein)
chain: MLANETNKLLLSSQQEKPNHYTYLKEFRVEQCQSFLQHKCNQHRPFVCFNWHFQNQRRRRPVRKRDGTFNYSADNYCTKYDETTGICPEGDECPYLHRTAGDTERRYHLRYYKTCMCVHDTDSRGYCVKNGLHCAFAHGMQDQRPPVYDIKELETLQNAESTLDSTNALNALDKERNLMNEDPKWQDTNYVLANYKTEPCKRPPRLCRQGYACPQYHNSKDKRRSPRKYKYRSTPCPNVKHGEEWGEPGNCEAGDNCQYCHTRTEQQFHPEIYKSTKCNDVQQAGYCPRSVFCAFAHVEPCSMDDPRENSLSASLANTSLLTRSSAPINIPNTTLSNSINDFNSGSFAVNIPSSSLTYSPTNHANLFNVDAFNYGGSNKLSNSLSATQNDSSLFFPSRIISPGFGDGLSISPSVRISELNTIRDDINSSSVGNSLFENTLNTAKNAFSLQSLQSQNNSDLGRITNELLTKNAQIHKLNGRFEDMACKLKIAELHRDKAKQEAQEWKERYDLAQIQLNLPAELRDLSIQKLKQLQSKLRTDLEEVDKVLYLENAKKCMKCEENNRTVTLEPCNHLSICNTCAESVTECPYCQVPVITTHT
For the molecule B6, the MAPPIT interaction score in the assay with CG32846 is -2.23; with Git, 1.05; with Mst87F it was 0.54.

B7: Nup62 (protein)
chain: MVFQLPTTTAAPTGGATSSFSFGLSTGTPAAAPASGAATTAPATKTTFSFGTPAPTAGIGGGDADNSKAQAPPAFGFGLGSGTASAPLTLGTQAAANPASTTSATATGTSAAPPAFGGFTAQPAASVVPTIATSAPNTAATTTGLLGGSGLGAPKTTAAASTTLTAAPSAIASTQGAAPAPTLSTGGAFANLTTETKTTDSSAVSTASQLSYHQLEEHINKWTLEFEEQEKVFTEQATQINAWDKLLISNNGKIVELNDAVKKVKTDQQVLDQELEFIATQQKELEDSLGPLEKEFVNLPRVDMERSQTYLMVENLDTQLKQMSEDLKEIIDNLNEANKGQDTTDPIIQIGKILNAHMNSLQWIESQSTNISKKLEDIGKIQDSQKRDIFRAPF
Regarding B7, the results for the MAPPIT interaction score with CG32809 and with RhoGAP92B were 2.19 and 0.00556, respectively.

B8: tos (protein)
chain: MGITGLIPFVGKASSQLHLKDIRGSTVAVDTYCWLHKGVFGCAEKLARGEDTDVYIQYCLKYVNMLLSYDIKPILVFDGQHLPAKALTEKRRRDSRKQSKERAAELLRLGRIEEARSHMRRCVDVTHDMALRLIRECRSRNVDCIVAPYEADAQMAWLNRADVAQYIITEDSDLTLFGAKNIIFKLDLNGSGLLVEAEKLHLAMGCTEEKYHFDKFRRMCILSGCDYLDSLPGIGLAKACKFILKTEQEDMRIALKKIPSYLNMRNLEVDDDYIENFMKAEATFRHMFIYNPLERRMQRLCALEDYETDERYCSNAGTLLEDSEQALHLALGNLNPFSMKRLDSWTPEKAWPTPKNVKRSKHKSIWQTNFQSENTHTPKKENPCALFFKKVDFVGKTLNEEIEANQRLEQAKQTEAELFNMYSFKAKRRRSPSREDSVDQERTPPPSPVHKSRHNPFAKERTGEEANQRSPVVCENASLLRLLSPKKASPLDGEAGVKKVDSLKRSIFAKEQVQIRSRFFATQDEQTRLQREHLRDTENDDMDEQKLSSHSGHKKLRLVCKDIPGKNPIRQRCSSQISDGETDTDTTASSLLESQDKGVPSPLESQEDLNNSQPQIPTEGNTNSTTIRIKSLDLLLENSPEPTQESDRNNNDAIILLSDDSCSSDQRASSTSSSSQQRQNFLPTSKRRVGLSKPSTAKKGTPKSRTNGKLGAVSQNQTKLSMFGFQTKPVLK
For the molecule B8, the MAPPIT interaction score with CG3557 was 0.0573; with Mst84Db, -0.0214.

B9: MED4 (protein)
chain: MSFHLSTKERLLLLIDDIEMIAKELIEQAHQKISSTELVDLLDLLVAKDEEFRKMLELAEEQAKVEEAMDQLRAKVEVHDREIQKLQKSLKDAELILSTAIFQARQKLASINQANKRPVSSEELIKYAHRISSANAVSAPLTWCIGDLRRPYPTDIEMRNGLLGKSEQNINGGTVTHQNSGMPSEQQRTLSGSAGSGSGSGAGGEVPNAFQNQFNWNLGELHMTMGASGNTVALETRAQDDVEVMSTDSSSSSSSDSQ
As to B9, the MAPPIT interaction score in the assay with CG3517 is 1.9.

B10: betaTub85D (protein)
chain: MREIVHIQAGQCGNQIGGKFWEVISDEHCIDATGTYYGDSDLQLERINVYYNEATGAKYVPRAILVDLEPGTMDSVRSGAFGQIFRPDNFVFGQSGAGNNWAKGHYTEGAELVDSVLDVVRKESEGCDCLQGFQLTHSLGGGTGSGMGTLLISKIREEYPDRIMNTFSVVPSPKVSDTVVEPYNATLSVHQLVENTDETYCIDNEALYDICFRTLKLTTPTYGDLNHLVSATMSGVTTCLRFPGQLNADLRKLAVNMVPFPRLHFFMPGFAPLTSRGSQQYRALTVPELTQQMFDAKNMMAACDPRHGRYLTVAAIFRGRMSMKEVDEQMLNIQNKNSSFFVEWIPNNCKTAVCDIPPRGLKMSATFIGNSTAIQELFKRVSEQFTAMFRRKAFLHWYTGEGMDEMEFTEAESNMNDLVSEYQQYQEATADEEGEFDEDEEGGGDE
Consider B10, for which the MAPPIT interaction score in the assay with CG34328 was 4.11 (active).

B11: Mob2 (protein)
chain: MNWAISNLTGGNRVSRAILVRYSSVPLADATNDGSSTAPQTPTASTPRPSSSHSSLSSTFAATFLHASSRHIPGRAVPRQNANGQNGGKGNASGAGGGAGGGGAGGASGGTGGTGAQAAGQLSLPLDVEETVTCFCRKARRKERDGDQNSTDTKLYLEESVLERKLPEADLKALVDLPAGLDYNEWLASHTLALFEHVNLVYGTISEFCTQSGCADMTGPGNRTYLWFDEKGKKTRVAAPQYIDYVMTFTQKTVSDESIFPTKYANEFPGSFESIARKILRLQFHVIAHLYAAHFREIALLGLHTHLNLTFAHLTALHRRFNLIDEKETDVLRDLEVALRLTDDTGGCQDATSTTSSVHDHSHSGDLQHQSLQQQQQHHNSSSNSTSSAEAFHVNSQSNNGSTSASASVSLIDGDAVAPPICTQPEAGAGCKPAGSSGLLGGILGDLTSGEFGDTTRYCTSAVPQAAAAAGAGVGGTAIGATDAAALNNGAGALHLNFSNNNNNNHNLNHHHHHHHHHGHHGHHHAAQQQQQHSGLIQCNAAGGGGNATGVATGGATAAASSTTTA
Consider B11, for which, in the assay with CG34168, the MAPPIT interaction score was 0.212.

B12: Cyp4d2 (protein)
chain: MLGVVGVLLLVAFATLLLWDFLWRRRGNGILPGPRPLPFLGNLLMYRGLDPEQIMDFVKKNQRKYGRLYRVWILHQLAVFSTDPRDIEFVLSSQQHITKNNLYKLLNCWLGDGLLMSTGRKWHGRRKIITPTFHFKILEQFVEIFDQQSAVMVEQLQSRADGKTPINIFPVICLTALDIIAETAMGTKINAQKNPNLPYVQAVNDVTNILIKRFIHAWQRVDWIFRLTQPTEAKRQDKAIKVMHDFTENIIRERRETLVNNSKETTPEEEVNFLGQKRRMALLDVLLQSTIDGAPLSDEDIREEVDTFMFEGHDTTTSAISFCLYEISRHPEVQQRLQQEIRDVLGEDRKSPVTLRDLGELKFMENVIKESLRLHPPVPMIGRWFAEDVEIRGKHIPAGTNFTMGIFVLLRDPEYFESPDEFRPERFDADVPQIHPYAYIPFSAGPRNCIGQKFAMLEMKSTVSKLLRHFELLPLGPEPRHSMNIVLRSANGVHLGLKPRA
Turning to B12, the MAPPIT interaction score with CG34149 is -1.31.
